Test [1] concerns the target Acetylcholinesterase (Homo sapiens) (UniProt P22303). Description: Acetylcholinesterase (AChE) small molecule antagonists: colormetric cell-based qHTS assay (AID 1347395). Further: nearly all actives have a fitted effect of over 30% in size. Further: potency means the concentration at half of the fitted maximal effect. In a few lines:
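Colorimetric readout: DTNB quantifies thiocholine from acetylthiocholine hydrolysed by endogenous AChE of SH-SY5Y cells (2,000/well, plated overnight). Compound pretreatment 30 min, substrate incubation 90 min, both 37 C.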
A general note: Quantitative high-throughput screening tests each substance at several concentrations.

Test [2] has the same target. The test is described as follows: Acetylcholinesterase (AChE) small molecule antagonists: enzyme-based qHTS assay (AID 1347397). Further: nearly all actives have a fitted effect of over 55% in size. The note with it: Potency: AChE enzyme activity inhibition; outcome: AChE enzyme activity inhibition. The method in brief:
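Recombinant human AChE, dispensed at 50 mU/mL, was preincubated with Tox21 10K compounds or DMSO vehicle for 30 min at room temperature. DTNB plus acetylthiocholine was then added, and thiocholine was measured colorimetrically after a further 10 min.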

Test [3] has the same target. The test is described as follows: Acetylcholinesterase (AChE) small molecule antagonists: fluorescence cell-based qHTS assay (AID 1347398). Further: nearly all actives have a fitted effect of over 50% in size. Further: potency means the concentration at half of the fitted maximal effect. To be noted: Potency: AChE activity; outcome: AChE activity. The method in brief: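 Human SH-SY5Y cells were plated overnight at 37 C, exposed to compound for 30 min at 37 C, 5% CO2, then given acetylthiocholine plus Thiolite Green for 40 min at room temperature; thiocholine fluorescence (Ex/Em 490/520 nm) reports endogenous AChE activity.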

Test [4] has the same target. Description: Acetylcholinesterase (AChE) small molecule antagonists: enzyme-based qHTS assay with human liver microsomes (AID 1347399). Further: nearly all actives have a fitted effect of over 60% in size. The note with it: Potency: qHTS inhibition; outcome: qHTS inhibition. The method in brief:
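Recombinant human AChE (50 mU/mL in the enzyme mix) and human liver microsomes (0.25 mg/mL final) were preincubated with compound and NADPH (0.25 mg/mL final) for 30 min at 37 C. Acetylthiocholine/DTNB was then added; thiocholine was read colorimetrically after 10 min at room temperature.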

Each structure is given as a SMILES string. A number with no mark means an inactive call. Records with an inconclusive call do not appear. Active and inactive are the calls of the source. The call rests on the fitted dose curve.

For 30 compounds, Potency, activity, negative = inhibition and activity change, negative = inhibition results are on record in PubChem BioAssay (Tox21).
On the % scale 0 is the no-effect control and ±100 the full control effect.

Chain of Acetylcholinesterase (Homo sapiens) (P22303 whole entry, looked up): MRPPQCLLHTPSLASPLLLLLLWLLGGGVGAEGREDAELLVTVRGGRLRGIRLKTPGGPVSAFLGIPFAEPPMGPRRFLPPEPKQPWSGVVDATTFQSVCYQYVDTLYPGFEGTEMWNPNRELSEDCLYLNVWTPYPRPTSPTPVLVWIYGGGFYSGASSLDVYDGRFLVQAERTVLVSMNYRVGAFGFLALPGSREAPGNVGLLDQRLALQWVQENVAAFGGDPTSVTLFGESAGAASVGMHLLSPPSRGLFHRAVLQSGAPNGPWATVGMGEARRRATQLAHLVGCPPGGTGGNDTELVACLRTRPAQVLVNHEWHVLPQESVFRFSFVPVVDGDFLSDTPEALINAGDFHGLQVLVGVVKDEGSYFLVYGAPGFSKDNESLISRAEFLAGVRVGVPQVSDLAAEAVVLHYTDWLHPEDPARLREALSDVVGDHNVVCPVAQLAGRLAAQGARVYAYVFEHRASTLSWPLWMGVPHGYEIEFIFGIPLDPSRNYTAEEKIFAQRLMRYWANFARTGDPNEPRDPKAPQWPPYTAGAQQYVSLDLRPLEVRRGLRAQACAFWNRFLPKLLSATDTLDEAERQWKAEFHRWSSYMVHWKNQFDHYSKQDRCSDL

Take `Cc1cccc(OCC(O)CNC(C)(C)C)c1C` (stereo not given): the Potency result in test [1], in test [2], in test [3] and in test [4] was “inactive” each time.
As to `CC(=O)OC/C=C(\C)CC/C=C(\C)CCC=C(C)C`, the Potency result in test [1], in test [2], in test [3] and in test [4] was “inactive” each time.
`CCCCCC#CC(=O)OC`: the Potency result in test [1], in test [2], in test [3] and in test [4] was “inactive” each time.
For `Nc1nc(F)nc2c1ncn2[C@@H]1O[C@H](CO)[C@@H](O)[C@@H]1O`, the Potency entry in test [1], in test [2], in test [3] and in test [4] was “inactive” throughout.
As for `O=C(O)CCCCCC(=O)O`, the Potency entry in test [1], in test [2], in test [3] and in test [4] was “inactive” throughout.
Consider `NCCN1CCNCC1`, for which the Potency result in test [1], in test [2], in test [3] and in test [4] was “inactive” each time.
As to `CC(=O)O[C@]1(C(C)=O)CC[C@H]2[C@@H]3C=C(Cl)C4=CC(=O)CC[C@]4(C)[C@H]3CC[C@@]21C`, the Potency entry in test [1], in test [2], in test [3] and in test [4] was “inactive” each time.
Turning to `Cn1cc(S(C)=O)c(=O)c2ccc(F)cc21` (stereo not given), the Potency entry in test [1], in test [2], in test [3] and in test [4] was “inactive” in each case.
Turning to `NC(=O)N[C@@H](CCC(=O)O)C(=O)O`, the Potency result in test [1], in test [2], in test [3] and in test [4] was “inactive” throughout.
Turning to `CC(C)C(=O)OCc1cccc(OC(=O)[C@@H]2N3C(=O)[C@@H](NC(=O)Cc4ccccc4)[C@H]3SC2(C)C)c1`, the Potency entry in test [1], in test [2], in test [3] and in test [4] was “inactive” in each case.
As to `O=C(O)CC(C(=O)O)C(CC(=O)O)C(=O)O` (stereo not given), the Potency entry in test [1], in test [2], in test [3] and in test [4] was “inactive” in each case.
Turning to `Cc1cccc(C(=O)O)c1[N+](=O)[O-]`, the Potency result in test [1], in test [2], in test [3] and in test [4] was “inactive” throughout.
Regarding `O=[N+]([O-])c1cc[n+]([O-])cc1`, the Potency result in test [1], in test [2], in test [3] and in test [4] was “inactive” throughout.
`CCCc1ccc(O)cc1`: the Potency entry in test [1], in test [2], in test [3] and in test [4] was “inactive” throughout.
Regarding `O=C1c2c(O)cccc2Cc2cccc(O)c21`, the Potency entry in test [1], in test [2], in test [3] and in test [4] was “inactive” each time.
On to `CCC(=O)/C=C/C1C(C)=CCCC1(C)C` (stereo not given), for which the Potency entry in test [1], in test [2], in test [3] and in test [4] was “inactive” throughout.
Turning to `Cc1ccc(NC(=O)N(C)C)cc1NC(=O)N(C)C`, the Potency entry in test [1], in test [2], in test [3] and in test [4] was “inactive” throughout.
As for `O=C(O)c1cc(Cl)cc(Cl)c1O`, the Potency entry in test [1], in test [2], in test [3] and in test [4] was “inactive” throughout.
Take `CC(O)CN(CCN(CC(C)O)CC(C)O)CC(C)O` (stereo not given): the Potency entry in test [1], in test [2], in test [3] and in test [4] was “inactive” in each case.
For `Clc1ccc(Nc2nnc(Cc3ccncc3)c3ccccc23)cc1`, the Potency entry in test [1], in test [2], in test [3] and in test [4] was “inactive” each time.
Regarding `CCc1nccnc1CC`, the activity, negative = inhibition in test [1] is 2.95% [at 23.6 µM]. Also, the activity change, negative = inhibition in test [2] is -0.515% [at 23.6 µM]; in test [3] it was 3.3% [at 23.8 µM]; in test [4], 0.443% [at 23.6 µM].
For `CC(C)(c1ccccc1)c1ccccc1`, the Potency result in test [1], in test [2], in test [3] and in test [4] was “inactive” in each case.
In the case of `Oc1ccc(C(c2ccc(O)cc2)C(Cl)(Cl)Cl)cc1`, the Potency entry in test [1], in test [2], in test [3] and in test [4] was “inactive” in each case.
Consider `CCCCN=C(N)N=C(N)N`, for which the Potency result in test [1], in test [2], in test [3] and in test [4] was “inactive” in each case.
In the case of `Cc1cc(C)c(N=Nc2c(O)c(S(=O)(=O)O)cc3cc(S(=O)(=O)O)ccc23)cc1C`, the activity, negative = inhibition in test [1] was 0.116% [at 10.5 µM]. The figures for the activity change, negative = inhibition in test [2], in test [3] and in test [4] were 0.136% [at 10.5 µM], -0.662% [at 10.5 µM] and 0.432% [at 10.5 µM], respectively.
For `O=C(O)CNCC(=O)O`, the activity, negative = inhibition in test [1] was 1.88% [at 10.5 µM]. For the same compound, the activity change, negative = inhibition in test [2] was -0.541% [at 10.5 µM]; in test [3], -0.972% [at 10.5 µM]; in test [4], -0.995% [at 10.5 µM].
In the case of `Brc1nc2ccccc2s1`, the Potency entry in test [1], in test [2], in test [3] and in test [4] was “inactive” each time.
`CCN(CC)CC(=O)Nc1c(C)cccc1C(=O)OC`: the Potency result in test [1], in test [2], in test [3] and in test [4] was “inactive” in each case.
Take `Cc1c(Cl)c(=O)oc2cc(O)ccc12`: the Potency in test [1] is 35.6 µM (active); in test [3], 71 µM (active). Moreover, the Potency entry in test [2] and in test [4] was “inactive” in each case.
`Oc1c(Cl)cc(Cl)c2cccnc12`: the Potency result in test [1], in test [2], in test [3] and in test [4] was “inactive” each time.
